In PubChem BioAssay (EPA / NIEHS) one finds outcome and AC50 data, which are given here for twelve compounds.

Inconclusive results are not listed. Activity calls are given as the source filed them. Rule for the calls, unless noted: active = hit-call score of the fitted dose curve at least 0.9, where 1 is the maximum; inconclusive = response in the unintended direction; inactive = score below 0.9.

The test system of experiment [1] is Sodium/Iodide Symporter (NIS), SLC5A5 (gene 6528). As to the kind of experiment: CPHEA_Stoker_NIS_Inhibition_RAIU: CPHEA's Radioactive Iodide Uptake (RAIU) Assay for Sodium/Iodide Symporter (NIS) Inhibition, Stoker and Laws Labs (AID 2283841). The method, boiled down:
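Iodide uptake read as CPM of intracellular 125I (final 329 pM) after 2 h room-temperature exposure in HEPES-buffered HBSS, pH 7.4. Human NIS-expressing HEK293T cells; six concentrations 0.001–100 uM, 0.5% DMSO, normalised to DMSO wells.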

Experiment [2] in a line: CPHEA_Stoker_NIS_Cytotoxicity: Cytotoxicity Assessment for CPHEA's Radioactive Iodide Uptake (RAIU) Assay for Sodium/Iodide Symporter (NIS) Inhibition, Stoker and Laws Labs (AID 2283897). The gist of the method:
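CellTiter-Glo ATP luminescence gauged viability in HEK293T cells expressing human NIS after 2 h chemical exposure. Concentrations ran 0.001–100 uM in 0.5% DMSO; DMSO served as baseline for the loss-of-signal fit.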

Experiment [3] in a line: CEETOX_H295R_11DCORT_noMTC: CeeTox H295R High-throughput Steroidogenesis Assay for 11-Deoxycortisol (11DCORT), maximum tolerated concentration (MTC) filtered results only (AID 2283911; active = hit-call score of the fitted dose curve at least 0.9, where 1 is the maximum; inactive = score below 0.9). To be noted: actives raise or lower the signal. The method, boiled down:
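H295R, OECD 456-based; 10 uM forskolin 48 h → compound (0.1% DMSO) 48 h → medium extracted, 11DCORT by LC-MS/MS. Gain/loss vs DMSO control, all concentrations kept regardless of MTT viability.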

Experiment [4] can be described thus: CEETOX_H295R_OHPREG_noMTC: CeeTox H295R High-throughput Steroidogenesis Assay for OH-Pregnenolone (OHPREG), maximum tolerated concentration (MTC) filtered results only (AID 2283912; active = hit-call score of the fitted dose curve at least 0.9, where 1 is the maximum; inactive = score below 0.9). To be noted: actives raise or lower the signal. The method, boiled down: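 Medium 17alpha-hydroxypregnenolone quantified by reverse-phase HPLC-MS/MS after 48 h chemical exposure of forskolin-prestimulated (10 uM, 48 h) H295R, 0.1% DMSO final. Fitting bidirectional relative to DMSO; no maximum-tolerated-concentration filtering applied.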

Experiment [5] is described as follows: CEETOX_H295R_OHPROG_noMTC: CeeTox H295R High-throughput Steroidogenesis Assay for OH-Progesterone (OHPROG), maximum tolerated concentration (MTC) filtered results only (AID 2283914; active = hit-call score of the fitted dose curve at least 0.9, where 1 is the maximum; inactive = score below 0.9). The note with it: actives raise or lower the signal. The gist of the method: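 After 48 h forskolin (10 uM) prestimulation, H295R adrenal cells received test chemical in 0.1% DMSO for 48 h. Medium 17alpha-hydroxyprogesterone was MTBE-extracted and measured by HPLC-MS/MS; gain or loss relative to DMSO, no MTT-based MTC filtering.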

Experiment [6] in a line: CEETOX_H295R_CORTISOL_noMTC: CeeTox H295R High-throughput Steroidogenesis Assay for Cortisol, maximum tolerated concentration (MTC) filtered results only (AID 2283916; active = hit-call score of the fitted dose curve at least 0.9, where 1 is the maximum; inactive = score below 0.9). To be noted: actives raise or lower the signal. The gist of the method: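 Cortisol secretion measured by LC-MS/MS after 48 h chemical treatment (final 0.1% DMSO) of forskolin-primed (10 uM, 48 h) H295R cells; gain or loss fitted relative to DMSO, without maximum-tolerated-concentration filtering.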

A short description of experiment [7]: CEETOX_H295R_CORTIC_noMTC: CeeTox H295R High-throughput Steroidogenesis Assay for Corticosterone (CORTIC), maximum tolerated concentration (MTC) filtered results only (AID 2283917; active = hit-call score of the fitted dose curve at least 0.9, where 1 is the maximum; inactive = score below 0.9). To be noted: actives raise or lower the signal. The gist of the method:
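Human adrenal H295R cells were prestimulated 48 h with 10 uM forskolin, then exposed 48 h to chemical in 0.1% DMSO. Medium corticosterone was MTBE-extracted and quantified by HPLC-MS/MS; bidirectional fits versus DMSO, concentrations not MTC-filtered.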

Experiment [8] addresses Peroxisome proliferator-activated receptor gamma (Homo sapiens) (UniProt P37231). Description: ATG_hPPARg_XSP2: Attagene TRANS-FACTORIAL Multi-Species (XSP2) HepG2 Assay for human Peroxisome Proliferator-activated Receptor gamma (PPARg) (AID 2283829).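 Note: actives raise reporter mRNA above DMSO so AC50 reflects PPARg activation.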 The gist of the method: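 Transient MRTU transfection, HepG2; TRANS format (exogenous NR-Gal4 chimeras). 24 h chemical exposure with 3 nM 6-alpha-fluorotestosterone and 1.5 nM norgestrel present. Readout: reporter mRNA via RT-PCR/CE fluorescence, up-direction vs DMSO.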

Experiment [9] deals with mouse Peroxisome Proliferator-activated Receptor gamma (PPARg), Pparg (gene 19016) (UniProt P37238). Description: ATG_mPPARg_XSP2: Attagene TRANS-FACTORIAL Multi-Species (XSP2) HepG2 Assay for mouse Peroxisome Proliferator-activated Receptor gamma (PPARg) (AID 2283830).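 Note: hits are gains in reporter mRNA above DMSO so AC50 marks activation.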 The gist of the method: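 Multiplexed TRANS reporter readout: after 24 h chemical exposure of transfected HepG2 cells (with 3 nM 6-alpha-fluorotestosterone, 1.5 nM norgestrel present), RNA reverse-transcribed, amplified, 6-FAM-labelled and resolved by capillary electrophoresis; mouse PPARg-Gal4 induction scored against DMSO.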
Sequence of mouse Peroxisome Proliferator-activated Receptor gamma (PPARg), Pparg (gene 19016) (P37238 whole entry, looked up, the tested form may be a part): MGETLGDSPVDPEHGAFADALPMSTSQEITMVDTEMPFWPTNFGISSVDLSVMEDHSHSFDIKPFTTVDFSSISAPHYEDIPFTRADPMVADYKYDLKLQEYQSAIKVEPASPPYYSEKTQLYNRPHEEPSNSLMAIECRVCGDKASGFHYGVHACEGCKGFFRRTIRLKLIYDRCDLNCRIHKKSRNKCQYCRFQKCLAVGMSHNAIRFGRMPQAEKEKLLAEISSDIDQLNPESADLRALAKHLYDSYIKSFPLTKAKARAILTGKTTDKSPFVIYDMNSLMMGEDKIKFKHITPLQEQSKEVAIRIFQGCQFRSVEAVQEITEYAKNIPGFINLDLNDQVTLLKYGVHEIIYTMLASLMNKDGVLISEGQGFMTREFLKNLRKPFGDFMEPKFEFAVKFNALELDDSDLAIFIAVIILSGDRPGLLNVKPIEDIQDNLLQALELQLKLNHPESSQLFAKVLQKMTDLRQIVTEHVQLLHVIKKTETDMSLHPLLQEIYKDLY

In experiment [10] the target is Nuclear receptor subfamily 1 group I member 2 (Mus musculus) (UniProt O54915). As to the kind of experiment: ATG_mPXR_XSP2: Attagene TRANS-FACTORIAL Multi-Species (XSP1) HepG2 Assay for mouse Pregnane X Receptor (PXR) (AID 2283831). The method, boiled down:
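Transient HepG2 transfection, multiplexed GAL4-UAS reporters, NR-GAL4 chimeras. 24 h compound exposure. Readout: reporter mRNA, RT-PCR, fluorescent capillary electrophoresis; positive direction vs DMSO baseline.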

The target in experiment [11] is zebrafish Thyroid Hormone Receptor alpha (TRa), thraa (gene 30670) (UniProt Q98867). Description: ATG_zfTRa_XSP2: Attagene TRANS-FACTORIAL Multi-Species (XSP1) HepG2 Assay for zebrafish Thyroid Hormone Receptor alpha (TRa) (AID 2283832).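 Note: actives raise zebrafish TRa-Gal4 reporter transcript above DMSO baseline.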 The method, boiled down:
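Readout is reporter mRNA induction, quantified by RT-PCR and capillary electrophoresis with fluorescent labelling, after 24 h compound exposure of transiently transfected HepG2 cells carrying NR-Gal4 chimera reporters. Activity fitted upward relative to DMSO.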

The subject of experiment [12] is zebrafish Peroxisome Proliferator-activated Receptor gamma (PPARg), gene 557037. Description: ATG_zfPPARg_XSP2: Attagene TRANS-FACTORIAL Multi-Species (XSP2) HepG2 Assay for zebrafish Peroxisome Proliferator-activated Receptor gamma (PPARg) (AID 2283833).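 Note: reporter mRNA from a zebrafish PPARg GAL4 chimera measured by RT-PCR and capillary electrophoresis; actives increase reporter signal over DMSO so AC50 reflects activation.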 The method, boiled down:
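Transfect HepG2 with multiplexed GAL4-UAS reporter constructs; dose chemical 24 h; isolate RNA, reverse-transcribe, PCR-amplify, label and digest reporter products; resolve by capillary electrophoresis. Activity taken as increase over DMSO.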

Experiment [13] relates to turtle Thyroid Hormone Receptor, alpha (TRa), gene 101949057. Description: ATG_trTRa_XSP2: Attagene TRANS-FACTORIAL Multi-Species (XSP1) HepG2 Assay for turtle Thyroid Hormone Receptor, alpha (TRa) (AID 2283834).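 Note: hits raise reporter mRNA over the DMSO baseline so AC50 marks activators.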 The method, boiled down: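 Readout: reporter mRNA induction, fluorescence after RT-PCR, HpaI digestion and capillary electrophoresis. Transiently transfected HepG2, exogenous NR-Gal4 chimera driving GAL4-UAS reporter, 24 h compound exposure. Activity fitted upward relative to DMSO baseline.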

The nature of experiment [14]: ATG_M_61_XSP2: Attagene TRANS-FACTORIAL Multi-Species (XSP2) HepG2 Assay for M61 Transcription Factor (Internal Marker) (AID 2283835; active = hit-call score of the fitted dose curve at least 0.9, where 1 is the maximum; inactive = score below 0.9;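 note: active means a rise in signal above the DMSO baseline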). The method, boiled down: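 Internal background marker, read as RT-PCR/capillary-electrophoresis reporter mRNA 24 h post-dose in transiently transfected HepG2 cells. Androgen receptor stimulated with 3 nM 6-alpha-fluorotestosterone plus 1.5 nM norgestrel; gain of signal versus DMSO analysed.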

Experiment [15] has as its target zebrafish Thyroid Hormone Receptor beta (TRb), thrb (gene 30607) (UniProt Q9PVE4). As to the kind of experiment: ATG_zfTRb_XSP2: Attagene TRANS-FACTORIAL Multi-Species (XSP1) HepG2 Assay for zebrafish Thyroid Hormone Receptor beta (TRb) (AID 2283836). The method, boiled down: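 Reporter transcripts were measured by RT-PCR with fluorescent primer extension and capillary electrophoresis, 24 h after chemical dosing of transiently transfected HepG2 cells. Activity was scored as upward signal versus DMSO baseline.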

The target of experiment [16] is human Thyroid hormone Receptor alpha (TRa), THRA (gene 7067) (UniProt P10827). As to the kind of experiment: ATG_hTRa_XSP2: Attagene TRANS-FACTORIAL Multi-Species (XSP2) HepG2 Assay for human Thyroid hormone Receptor alpha (TRa) (AID 2283838). The gist of the method:
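Gain-of-signal in reporter mRNA, relative to DMSO, after 24 h dosing of transfected HepG2; quantitation by RT-PCR fragment analysis on capillary electrophoresis.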

Experiment [17] has as its target human Thyroid hormone Receptor beta (TRb), THRB (gene 7068) (UniProt P10828). As to the kind of experiment: ATG_hTRb_XSP2: Attagene TRANS-FACTORIAL Multi-Species (XSP2) HepG2 Assay for human Thyroid hormone Receptor beta (TRb) (AID 2283840).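 Note: actives raise reporter mRNA so potency reflects agonist-like gain of signal.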 The gist of the method: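 Read-out: reporter mRNA induction (RT-PCR, 6-FAM labeling, capillary electrophoresis), gain-of-signal relative to DMSO baseline. Transiently transfected HepG2 TRANS multiplex (NR-Gal4 chimeras, GAL4-UAS reporters), 24 h chemical exposure; medium contained 3 nM 6-alpha-fluorotestosterone plus 1.5 nM norgestrel.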

A short description of experiment [18]: CEETOX_H295R_ANDR_noMTC: CeeTox H295R High-throughput Steroidogenesis Assay for Androstenedione (ANDR), maximum tolerated concentration (MTC) filtered results only (AID 2283915; active = hit-call score of the fitted dose curve at least 0.9, where 1 is the maximum; inactive = score below 0.9). The note with it: actives raise or lower the signal. The method, boiled down:
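Androstenedione secreted into medium was measured by LC-MS/MS after MTBE extraction. Human adrenal H295R cells received 10 uM forskolin for 48 h before 48 h chemical exposure (0.1% DMSO). Gain or loss fitted against DMSO, including concentrations above the MTT-derived MTC.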

Sequence of human Thyroid hormone Receptor alpha (TRa), THRA (gene 7067) (P10827 whole entry, looked up, the tested form may be a part): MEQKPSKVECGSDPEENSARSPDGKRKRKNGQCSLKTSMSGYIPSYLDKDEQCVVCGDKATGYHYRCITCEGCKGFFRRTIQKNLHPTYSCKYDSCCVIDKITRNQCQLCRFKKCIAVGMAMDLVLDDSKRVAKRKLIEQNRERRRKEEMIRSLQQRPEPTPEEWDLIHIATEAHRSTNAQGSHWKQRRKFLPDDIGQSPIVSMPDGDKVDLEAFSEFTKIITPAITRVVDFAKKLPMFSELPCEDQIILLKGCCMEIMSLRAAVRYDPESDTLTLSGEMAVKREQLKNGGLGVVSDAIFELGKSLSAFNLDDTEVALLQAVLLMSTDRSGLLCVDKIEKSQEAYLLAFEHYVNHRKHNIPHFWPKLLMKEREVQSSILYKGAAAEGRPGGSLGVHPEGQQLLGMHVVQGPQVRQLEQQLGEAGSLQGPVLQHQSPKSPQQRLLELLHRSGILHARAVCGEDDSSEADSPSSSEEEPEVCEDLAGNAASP
Sequence of human Thyroid hormone Receptor beta (TRb), THRB (gene 7068) (P10828 whole entry, looked up, the tested form may be a part): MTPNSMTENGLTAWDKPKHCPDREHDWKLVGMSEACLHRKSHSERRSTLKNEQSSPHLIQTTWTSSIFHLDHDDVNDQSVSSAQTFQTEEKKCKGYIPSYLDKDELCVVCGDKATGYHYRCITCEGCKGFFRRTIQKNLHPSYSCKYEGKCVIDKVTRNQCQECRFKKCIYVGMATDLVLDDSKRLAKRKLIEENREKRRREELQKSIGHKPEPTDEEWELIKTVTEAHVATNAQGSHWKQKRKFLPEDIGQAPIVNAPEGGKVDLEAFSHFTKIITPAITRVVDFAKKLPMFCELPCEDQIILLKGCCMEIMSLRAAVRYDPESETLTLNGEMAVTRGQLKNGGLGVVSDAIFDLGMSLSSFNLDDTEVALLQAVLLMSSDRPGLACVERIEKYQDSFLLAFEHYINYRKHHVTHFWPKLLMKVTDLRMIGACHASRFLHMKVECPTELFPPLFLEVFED
Sequence of zebrafish Thyroid Hormone Receptor beta (TRb), thrb (gene 30607) (Q9PVE4 whole entry, looked up): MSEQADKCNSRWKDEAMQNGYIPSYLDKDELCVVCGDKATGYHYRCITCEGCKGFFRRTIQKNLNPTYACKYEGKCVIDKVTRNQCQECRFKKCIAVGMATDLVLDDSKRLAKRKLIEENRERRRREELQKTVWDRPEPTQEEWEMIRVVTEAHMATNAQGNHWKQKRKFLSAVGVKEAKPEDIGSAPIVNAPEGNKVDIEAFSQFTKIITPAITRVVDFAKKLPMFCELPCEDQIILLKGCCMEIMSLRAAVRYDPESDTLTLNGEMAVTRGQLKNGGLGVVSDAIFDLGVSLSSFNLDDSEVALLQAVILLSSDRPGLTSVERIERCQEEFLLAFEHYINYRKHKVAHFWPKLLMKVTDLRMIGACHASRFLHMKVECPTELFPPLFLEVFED
Sequence of Nuclear receptor subfamily 1 group I member 2 (Mus musculus) (O54915 whole entry, looked up, the tested form may be a part): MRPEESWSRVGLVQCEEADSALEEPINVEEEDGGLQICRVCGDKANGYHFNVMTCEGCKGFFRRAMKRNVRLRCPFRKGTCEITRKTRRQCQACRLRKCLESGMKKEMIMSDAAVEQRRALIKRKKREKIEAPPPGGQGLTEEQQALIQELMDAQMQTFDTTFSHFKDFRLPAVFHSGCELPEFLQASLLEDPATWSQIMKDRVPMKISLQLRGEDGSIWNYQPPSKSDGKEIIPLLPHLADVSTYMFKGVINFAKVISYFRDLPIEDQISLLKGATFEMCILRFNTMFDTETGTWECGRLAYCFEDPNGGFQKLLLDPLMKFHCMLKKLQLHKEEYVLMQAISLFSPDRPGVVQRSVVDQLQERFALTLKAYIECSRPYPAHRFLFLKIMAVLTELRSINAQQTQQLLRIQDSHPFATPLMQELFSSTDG
Sequence of zebrafish Thyroid Hormone Receptor alpha (TRa), thraa (gene 30670) (Q98867 whole entry, looked up, the tested form may be a part): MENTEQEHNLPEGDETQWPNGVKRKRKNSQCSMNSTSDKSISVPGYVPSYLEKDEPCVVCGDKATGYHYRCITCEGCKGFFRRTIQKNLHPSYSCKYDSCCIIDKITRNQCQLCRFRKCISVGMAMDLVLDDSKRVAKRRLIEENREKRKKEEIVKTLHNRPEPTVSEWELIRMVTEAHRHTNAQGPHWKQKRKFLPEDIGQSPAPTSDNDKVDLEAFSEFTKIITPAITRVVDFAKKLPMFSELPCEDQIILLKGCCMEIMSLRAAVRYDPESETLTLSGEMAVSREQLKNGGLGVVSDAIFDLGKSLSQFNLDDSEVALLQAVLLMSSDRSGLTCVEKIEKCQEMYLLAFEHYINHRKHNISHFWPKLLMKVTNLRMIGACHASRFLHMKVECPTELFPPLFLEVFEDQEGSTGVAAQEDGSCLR
Sequence of Peroxisome proliferator-activated receptor gamma (Homo sapiens) (P37231 whole entry, looked up, the tested form may be a part): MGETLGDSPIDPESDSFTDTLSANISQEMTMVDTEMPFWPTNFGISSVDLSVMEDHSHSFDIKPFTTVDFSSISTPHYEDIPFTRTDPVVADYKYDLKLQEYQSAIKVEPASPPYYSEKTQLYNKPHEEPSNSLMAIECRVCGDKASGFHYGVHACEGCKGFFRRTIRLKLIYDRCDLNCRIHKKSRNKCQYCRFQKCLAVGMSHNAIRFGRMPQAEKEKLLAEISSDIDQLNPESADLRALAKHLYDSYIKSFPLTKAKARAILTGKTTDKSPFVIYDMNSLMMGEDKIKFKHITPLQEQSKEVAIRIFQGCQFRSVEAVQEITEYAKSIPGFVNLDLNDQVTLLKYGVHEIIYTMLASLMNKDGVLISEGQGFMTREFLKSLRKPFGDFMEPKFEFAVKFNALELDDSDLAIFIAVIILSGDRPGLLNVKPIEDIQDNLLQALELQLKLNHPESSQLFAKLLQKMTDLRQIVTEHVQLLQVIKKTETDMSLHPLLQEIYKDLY

As to `CCCCOC(=O)c1ccccc1`, the outcome in experiment [1] and in experiment [2] was inactive.
In the case of `O=S(=O)(O)CCC(F)(F)C(F)(F)C(F)(F)C(F)(F)C(F)(F)C(F)(F)F`, in [1], the outcome was inactive.
As to `Cn1cc[nH]c1=S`, the outcome in [1] and in [2] was inactive.
For `CCCCCCCCCCCCCCCCOS(=O)(=O)O`, in experiment [2], the outcome was inactive.
For the compound `CCc1ccc(O)c(C(C)(C)C)c1`, the outcome in experiment [1] and in experiment [2] was inactive.
Consider `NC(=O)N1c2ccccc2C=Cc2ccccc21`, for which the outcome in experiment [1] and in experiment [2] was inactive.
In the case of `O=S(=O)(O)c1ccc(N=Nc2c(O)ccc3cc(S(=O)(=O)O)ccc23)cc1`, the result in experiment [3], in experiment [4], in [5], in experiment [6] and in experiment [7] was inactive.
Take `CCCCC(CC)C(=O)OCCOCCOCCOC(=O)C(CC)CCCC` (centres undefined): the outcome in experiment [1] and in experiment [2] was inactive.
Regarding `Cc1nccn1-c1ccc(Sc2cccc(C3(C(N)=O)CCOCC3)c2)cc1`, the outcome in experiment [1] and in experiment [2] was inactive.
On to `CC(C)c1nnc2ccc(-c3ocnc3-c3cc(F)ccc3F)cn12`, for which the result in experiment [1] and in experiment [2] was inactive.
Usually AC50 stands for the concentration giving half of the maximal activity seen. On to `CCN(CC)C(=S)SSC(=S)N(CC)CC`, for which the AC50 is 34.9 µM (active) in [8], 42.9 µM (active) in experiment [9] and 5.57 µM (active) in experiment [10]. Also, the call in experiment [11], in experiment [12], in experiment [13], in experiment [14], in experiment [15] and in [16] was inactive. Besides, the compound was classed as inactive in experiment [17], in [1] and in experiment [2].
In the case of `Cc1nc(-c2ccccn2)ncc1C(=O)Nn1cc(C)c2cc(F)ccc21`, the AC50 is 13.2 µM (active) in experiment [3]; 4.1 µM (active) in experiment [4]; 8.28 µM (active) in [5]; 22.5 µM (active) in experiment [18]; 12.7 µM (active) in experiment [6]; 9.57 µM (active) in experiment [7].
